Source: ChEMBL document CHEMBL3988442, “University of Dundee, Small-Polar-MMV Screening Library” (2021)
For some of these results: Measured potencies and affinities stand elsewhere.

Assays:
Parameters in all cases: scale not given: direction of the effect not stated beside the values
[1] = target: Protein translocase subunit SecA (Escherichia coli (strain K12)) (UniProt P10408); experiment: Assay to Identify E. coli SecA ATPase Inhibitors; type: functional; details: 30 µM
[2] = target: T1, Ubiquitin-activating enzyme e1, putative (Leishmania donovani (strain BPK282A1)) (UniProt E9BSI1); experiment: Leishmania donovani Ubiquitin Activating Enzyme (LdE1); type: functional; details: 30 µM
T1 sequence (whole entry): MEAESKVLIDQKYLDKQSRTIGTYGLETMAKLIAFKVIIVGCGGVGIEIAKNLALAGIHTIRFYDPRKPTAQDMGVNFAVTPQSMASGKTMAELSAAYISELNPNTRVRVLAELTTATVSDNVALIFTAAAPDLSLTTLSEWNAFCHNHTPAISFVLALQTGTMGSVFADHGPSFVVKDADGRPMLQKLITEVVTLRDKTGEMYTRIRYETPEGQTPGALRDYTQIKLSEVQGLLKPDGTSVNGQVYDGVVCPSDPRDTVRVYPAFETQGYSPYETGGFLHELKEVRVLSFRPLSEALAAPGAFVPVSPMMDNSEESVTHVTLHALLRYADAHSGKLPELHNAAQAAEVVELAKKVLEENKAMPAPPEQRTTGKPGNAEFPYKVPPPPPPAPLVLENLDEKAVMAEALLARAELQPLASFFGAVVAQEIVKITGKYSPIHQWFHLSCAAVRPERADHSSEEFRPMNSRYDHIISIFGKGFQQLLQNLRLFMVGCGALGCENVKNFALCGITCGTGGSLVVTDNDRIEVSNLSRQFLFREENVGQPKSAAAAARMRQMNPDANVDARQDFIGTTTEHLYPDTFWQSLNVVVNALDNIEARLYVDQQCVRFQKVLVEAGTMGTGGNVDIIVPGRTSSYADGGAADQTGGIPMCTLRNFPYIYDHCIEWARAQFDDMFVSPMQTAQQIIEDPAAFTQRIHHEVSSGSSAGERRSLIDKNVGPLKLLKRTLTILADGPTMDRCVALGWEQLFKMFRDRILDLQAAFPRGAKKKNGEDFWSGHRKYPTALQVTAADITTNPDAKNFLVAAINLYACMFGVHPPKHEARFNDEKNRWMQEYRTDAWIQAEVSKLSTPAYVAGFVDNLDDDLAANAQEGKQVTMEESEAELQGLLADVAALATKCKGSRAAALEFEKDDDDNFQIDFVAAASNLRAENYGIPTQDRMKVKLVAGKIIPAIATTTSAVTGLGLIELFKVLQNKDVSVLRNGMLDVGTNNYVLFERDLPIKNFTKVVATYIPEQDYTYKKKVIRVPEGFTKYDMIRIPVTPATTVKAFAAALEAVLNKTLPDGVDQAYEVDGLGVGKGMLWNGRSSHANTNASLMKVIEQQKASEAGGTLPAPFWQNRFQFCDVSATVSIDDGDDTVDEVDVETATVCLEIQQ

[3] = target: AMP-activated protein kinase, AMPK (Homo sapiens) (UniProt P54646+O43741+P54619+Q9UGJ0+Q9Y478+Q13131+Q9UGI9); experiment: AMP-dependent Kinase enzyme assay. An in vitro enzyme assay that detects ADP turnover that is directly proportional to AMPK activity. This uses naive AMPK that is activated during the assay with MK-8722; type: functional; details: 30 µM
[4] = target: Sialic acid-binding Ig-like lectin 9 (Homo sapiens) (UniProt Q9Y336); experiment: Hs-Siglec9 ALPHAscreen SOP 20170721; details: 10 µM
Sequence of Sialic acid-binding Ig-like lectin 9 (Homo sapiens) (Q9Y336 whole entry): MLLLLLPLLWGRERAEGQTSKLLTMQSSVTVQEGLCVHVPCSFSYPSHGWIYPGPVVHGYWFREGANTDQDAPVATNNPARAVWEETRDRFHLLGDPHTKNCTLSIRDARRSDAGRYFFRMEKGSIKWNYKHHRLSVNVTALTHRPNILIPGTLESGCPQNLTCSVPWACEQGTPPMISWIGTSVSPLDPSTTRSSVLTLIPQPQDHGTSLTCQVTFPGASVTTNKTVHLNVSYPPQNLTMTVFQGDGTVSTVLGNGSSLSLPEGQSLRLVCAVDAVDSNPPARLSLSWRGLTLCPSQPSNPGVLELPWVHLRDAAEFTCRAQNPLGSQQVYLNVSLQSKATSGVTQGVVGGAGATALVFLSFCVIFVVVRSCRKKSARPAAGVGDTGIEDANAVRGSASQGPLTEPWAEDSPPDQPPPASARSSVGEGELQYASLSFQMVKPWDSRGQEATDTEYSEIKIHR

Trypanosoma cruzi = experiment: Trypanosoma cruzi phosphomannomutase and mannose-1-phosphate guanylyltransferase assay; type: functional; details: 10 µM
[5] = target: T2, Arginase-2, mitochondrial (Homo sapiens) (UniProt P78540); experiment: in vitro enzyme assay to detect the production of urea directly proportional to the activity of Arginase II; type: functional; details: 33.3 µM; further: in the data most compounds retested in dose-response had high values
T2 sequence (whole entry): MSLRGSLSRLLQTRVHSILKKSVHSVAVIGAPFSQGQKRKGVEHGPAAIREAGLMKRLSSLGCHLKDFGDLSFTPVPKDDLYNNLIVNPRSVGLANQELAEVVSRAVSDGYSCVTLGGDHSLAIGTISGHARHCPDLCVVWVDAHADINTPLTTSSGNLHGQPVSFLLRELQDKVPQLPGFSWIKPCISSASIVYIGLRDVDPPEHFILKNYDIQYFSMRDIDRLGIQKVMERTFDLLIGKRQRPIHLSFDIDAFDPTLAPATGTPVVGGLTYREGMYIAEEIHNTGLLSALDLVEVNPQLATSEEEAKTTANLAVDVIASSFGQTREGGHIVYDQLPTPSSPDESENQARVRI

[6] = target: T3, Proteasome subunit beta (Trypanosoma cruzi) (UniProt O96673); experiment: Trypanosoma cruzi proteasome chymotrypsin-like activity (TcProtChymo) assay.; further: in the data most compounds retested in dose-response had high values; type: functional; details: 9.37 µM
T3 sequence (whole entry): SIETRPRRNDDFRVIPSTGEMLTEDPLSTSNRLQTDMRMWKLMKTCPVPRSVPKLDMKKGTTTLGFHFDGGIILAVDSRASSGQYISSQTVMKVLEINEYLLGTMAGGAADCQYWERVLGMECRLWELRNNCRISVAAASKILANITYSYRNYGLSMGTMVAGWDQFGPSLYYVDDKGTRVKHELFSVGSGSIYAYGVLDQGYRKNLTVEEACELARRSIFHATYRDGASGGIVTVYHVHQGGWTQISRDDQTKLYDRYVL

Homo sapiens = organism: Homo sapiens; experiment: To identify inhibition of the IFN signalling (Jak-Stat) pathway via expression of an eGFP reporter gene under the control of an IFN-stimulated response element (ISRE) containing MxA promoter.; type: functional; details: 30 µM
[7] = target: T4, Tyrosyl-tRNA synthetase, putative (Trypanosoma cruzi (strain CL Brener)) (UniProt Q4DSP6); experiment: Trypanosoma cruzi tyrosyl tRNA synthetase (TcYRS) _High Tyrosine SOP; type: functional; details: 30 µM; further: in the data most compounds retested in dose-response had high values
T4 sequence (whole entry): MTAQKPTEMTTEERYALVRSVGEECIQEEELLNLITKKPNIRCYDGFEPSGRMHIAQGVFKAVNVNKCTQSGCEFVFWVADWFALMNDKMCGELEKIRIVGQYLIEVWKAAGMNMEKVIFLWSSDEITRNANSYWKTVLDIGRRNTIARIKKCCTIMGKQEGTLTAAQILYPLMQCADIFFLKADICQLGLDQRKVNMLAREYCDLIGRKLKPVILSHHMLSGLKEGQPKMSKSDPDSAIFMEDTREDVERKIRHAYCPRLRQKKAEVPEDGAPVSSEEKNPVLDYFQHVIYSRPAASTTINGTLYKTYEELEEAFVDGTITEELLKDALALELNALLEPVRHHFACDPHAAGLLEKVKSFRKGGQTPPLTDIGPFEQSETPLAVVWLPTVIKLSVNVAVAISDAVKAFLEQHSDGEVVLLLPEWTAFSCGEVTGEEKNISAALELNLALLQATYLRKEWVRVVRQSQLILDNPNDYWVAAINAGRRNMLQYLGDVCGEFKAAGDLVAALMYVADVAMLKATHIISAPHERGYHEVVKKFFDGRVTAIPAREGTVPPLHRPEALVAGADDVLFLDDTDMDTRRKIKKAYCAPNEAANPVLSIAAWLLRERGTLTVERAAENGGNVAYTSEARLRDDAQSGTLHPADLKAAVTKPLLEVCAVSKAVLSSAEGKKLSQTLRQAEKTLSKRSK

[8] = target: T4, Tyrosyl-tRNA synthetase, putative (Trypanosoma cruzi (strain CL Brener)); experiment: Trypanosoma cruzi tyrosyl tRNA synthetase (TcYRS) SOP; type: functional; details: 30 µM
[9] = target: Chromo domain-containing protein 1 (Saccharomyces cerevisiae (strain ATCC 204508 / S288c) (Baker's yeast)) (UniProt P32657); experiment: ScCHD-1 Enzyme Inhibition Assay; type: functional; details: 30 µM; further: in the data most compounds retested in dose-response had high values
Sequence of Chromo domain-containing protein 1 (Saccharomyces cerevisiae (strain ATCC 204508 / S288c) (Baker's yeast)) (P32657 whole entry, the tested form may be a part): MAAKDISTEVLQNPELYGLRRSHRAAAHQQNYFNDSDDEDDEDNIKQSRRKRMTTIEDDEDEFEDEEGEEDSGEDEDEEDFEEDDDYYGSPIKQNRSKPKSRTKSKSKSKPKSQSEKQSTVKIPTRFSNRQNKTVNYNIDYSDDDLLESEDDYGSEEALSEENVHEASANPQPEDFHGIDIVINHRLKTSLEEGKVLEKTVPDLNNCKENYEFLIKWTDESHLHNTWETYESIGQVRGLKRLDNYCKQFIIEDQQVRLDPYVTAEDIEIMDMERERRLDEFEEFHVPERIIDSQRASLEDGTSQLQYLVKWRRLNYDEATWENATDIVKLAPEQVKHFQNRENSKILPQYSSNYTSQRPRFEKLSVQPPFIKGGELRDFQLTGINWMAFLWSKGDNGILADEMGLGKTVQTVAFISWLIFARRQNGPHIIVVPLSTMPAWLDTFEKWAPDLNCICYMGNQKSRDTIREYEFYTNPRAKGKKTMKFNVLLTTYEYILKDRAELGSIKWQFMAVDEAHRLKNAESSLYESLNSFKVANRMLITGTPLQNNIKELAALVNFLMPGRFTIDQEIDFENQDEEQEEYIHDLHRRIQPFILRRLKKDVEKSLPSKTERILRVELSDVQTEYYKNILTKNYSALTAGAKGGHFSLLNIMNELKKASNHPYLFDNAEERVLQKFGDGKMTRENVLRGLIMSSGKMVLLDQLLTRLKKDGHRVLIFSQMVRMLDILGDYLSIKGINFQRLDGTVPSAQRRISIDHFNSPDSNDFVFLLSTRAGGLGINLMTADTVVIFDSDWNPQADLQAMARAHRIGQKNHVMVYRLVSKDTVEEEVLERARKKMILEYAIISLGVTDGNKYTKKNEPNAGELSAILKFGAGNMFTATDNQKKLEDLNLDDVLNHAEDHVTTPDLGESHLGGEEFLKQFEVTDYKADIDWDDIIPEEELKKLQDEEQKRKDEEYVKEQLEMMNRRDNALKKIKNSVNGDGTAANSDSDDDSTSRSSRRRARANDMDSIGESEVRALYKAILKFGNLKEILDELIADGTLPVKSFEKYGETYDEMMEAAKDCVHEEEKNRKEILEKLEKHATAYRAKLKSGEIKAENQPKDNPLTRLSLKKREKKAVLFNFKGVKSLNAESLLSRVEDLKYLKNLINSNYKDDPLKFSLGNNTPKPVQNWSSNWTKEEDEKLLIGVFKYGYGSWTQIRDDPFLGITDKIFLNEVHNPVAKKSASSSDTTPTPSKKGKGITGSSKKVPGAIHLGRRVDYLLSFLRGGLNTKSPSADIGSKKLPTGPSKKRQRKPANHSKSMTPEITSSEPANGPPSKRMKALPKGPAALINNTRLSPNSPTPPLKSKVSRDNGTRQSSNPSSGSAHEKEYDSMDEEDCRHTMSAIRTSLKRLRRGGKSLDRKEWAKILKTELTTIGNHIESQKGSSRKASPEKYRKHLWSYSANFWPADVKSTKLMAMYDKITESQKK

Sequence of Protein translocase subunit SecA (Escherichia coli (strain K12)) (P10408 whole entry): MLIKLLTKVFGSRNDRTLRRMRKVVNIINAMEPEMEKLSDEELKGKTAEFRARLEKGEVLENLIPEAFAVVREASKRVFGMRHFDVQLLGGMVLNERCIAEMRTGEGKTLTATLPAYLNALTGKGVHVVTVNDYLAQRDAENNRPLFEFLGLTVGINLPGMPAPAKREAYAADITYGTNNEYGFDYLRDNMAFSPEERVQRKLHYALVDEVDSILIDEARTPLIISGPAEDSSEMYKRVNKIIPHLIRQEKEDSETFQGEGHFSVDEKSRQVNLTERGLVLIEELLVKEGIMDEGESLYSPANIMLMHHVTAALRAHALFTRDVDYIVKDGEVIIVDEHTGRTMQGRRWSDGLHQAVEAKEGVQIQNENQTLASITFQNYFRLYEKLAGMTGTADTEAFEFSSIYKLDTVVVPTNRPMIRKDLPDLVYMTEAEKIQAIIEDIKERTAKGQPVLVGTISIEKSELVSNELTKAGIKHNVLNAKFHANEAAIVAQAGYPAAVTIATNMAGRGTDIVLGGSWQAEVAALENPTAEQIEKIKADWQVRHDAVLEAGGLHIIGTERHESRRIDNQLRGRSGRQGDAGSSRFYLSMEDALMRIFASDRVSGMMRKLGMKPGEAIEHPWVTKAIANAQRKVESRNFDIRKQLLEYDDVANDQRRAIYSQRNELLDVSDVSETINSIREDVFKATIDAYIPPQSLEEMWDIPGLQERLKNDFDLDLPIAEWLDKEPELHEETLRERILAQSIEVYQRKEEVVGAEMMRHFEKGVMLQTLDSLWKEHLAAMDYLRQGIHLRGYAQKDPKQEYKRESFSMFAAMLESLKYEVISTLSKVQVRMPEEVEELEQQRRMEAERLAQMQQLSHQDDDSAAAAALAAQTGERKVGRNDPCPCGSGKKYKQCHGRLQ

Row | Compound | Percent Effect [1] | Percent Effect [2] | Percent Effect [3] | Percent Effect [4] | Percent Effect (Trypanosoma cruzi) | Percent Effect [5] | Percent Effect [6] | Percent Effect (Homo sapiens) | Percent Effect [7] | Percent Effect [8] | Percent Effect [9]
1 | CCc1nnsc1C(=O)NCCn1nc2ccccn2c1=O | -5.54% | 18.9% | -7.77% | 20.2% | 5.66% | 4.25% | 8.8% | -0.849% | 6.93% | 18.3% | -9.16%
2 | CN(CC(=O)N1CCCC1Cn1cccn1)c1cnccn1 (configuration not stated) | -5.14% | 0% | 0.965% | 10.7% | -1.6% | -1.9% | -0.901% | 15.8% | -2.46% | -1.27% | -2.89%
3 | Cc1ccc(CN2CCc3c(C(=O)N(C)C)nn(C)c3C2)s1 | -1.04% | 8.22% | -3.87% | 6.86% | 5.95% | 0% | 18.6% | 6.25% | 8.33% | 11.1% | -4.79%
4 | Cn1cccc1C(=O)N1CCCN(CCCc2ccccc2)CC1 | 4.69% | -11% | -4.66% | 8.38% | -2.38% | -14.8% | 14.3% | 18.6% | 9.38% | 16.1% | -3.52%
5 | Cc1ccoc1C(=O)N1CC[C@H]2O[C@@H](C)C[C@H]2C1 | -5.4% | 21.3% | -6.43% | 2.33% | 5.6% | -45.3% | 9.06% | 2.95% | 8.33% | 22.5% | -8.54%
6 | Cc1nnc(C(C)NCC2(c3c(F)cccc3F)CCCC2)o1 (configuration not stated) | -2.54% | -2.7% | -3.85% | 0.273% | -0.965% | 1.91% | 7.93% | 14.7% | 0.529% | 9.76% | -3.86%
7 | Cc1nc(C)n(CC2CCCN(CCOc3cccc(C#N)c3)C2)n1 (configuration not stated) | 1.74% | 21.6% | 7.7% | 4.91% | -8.4% | 24.9% | 11.2% | 17.4% | 0.493% | -1.24% | -4.16%
8 | Cc1nc(C2CCCCN2C(=O)c2ccccc2)ncc1C(=O)N(C)C (configuration not stated) | 0.833% | -5.33% | 7.56% | 0.633% | -1.97% | 4.89% | 0.0881% | 10.8% | 1.06% | 1.28% | 0.34%
9 | Cc1nc(N)cc(C2CN(C(=O)c3ccn(C)n3)CCO2)n1 (configuration not stated) | -6.21% | 17.6% | 0.477% | 3.12% | 0.198% | -3.94% | 10.4% | 8.03% | 3.23% | 16.9% | -24.2%
10 | CC(=O)NCCc1cc(N2CCN(C(C)=O)CC2)nc(C2CC2)n1 | 2.03% | -6.76% | 10.3% | -0.0242% | -3.75% | 1.16% | 9.36% | 7.59% | 2.15% | -1.3% | -3.42%
11 | CC(=O)N1CCC2(CC1)COCCN2CCN(C)C | -1.15% | 5.33% | 0.268% | 4.02% | -4.25% | -26.3% | 3.59% | -11.5% | 2.08% | -25% | -5.07%
12 | COc1ccc(F)cc1S(=O)(=O)NCC(c1cccn1C)N(C)C (configuration not stated) | -3.57% | 8.22% | -1.87% | -2.56% | 0.196% | 3.64% | 11.5% | 7.4% | 7.53% | 20% | -6.57%
13 | Cc1ccn2cc(C(=O)N3CCCC3c3c(C)nn(C)c3C)nc2c1 (configuration not stated) | -7.15% | 8.86% | 7.77% | -1.49% | -3.79% | 1.5% | 9.09% | 4.07% | 5.21% | 0% | -3.05%
14 | OC(CN1CCN(Cc2ccc(F)cc2)CC1)C1CC1 (configuration not stated) | -4.82% | 8.22% | -8.34% | -6.79% | 0.392% | 1.82% | 4.61% | 2.15% | 6.45% | 20% | -4.22%
15 | CCNC(=O)CCc1c(C)nc2cc(O)nn2c1C | -0.575% | 15.6% | -428% | 4.55% | 5.43% | 4.63% | 16.9% | 23.5% | 2.91% | 12.2% | -8.86%
16 | NC(=O)CC1CCN(C(=O)CCOc2ccc(Cl)cc2)CC1 | -3.65% | 10.5% | 2.65% | 4.69% | 0.752% | -4.6% | 8.19% | 1.27% | 6.37% | 12.2% | -8.66%
17 | CC(=O)Nc1nc(C(=O)N2CCCC2c2ccccc2C)cs1 (configuration not stated) | -3.82% | 10.4% | 8.63% | 1.33% | -8.24% | 4.27% | 3.21% | 31.4% | 5.83% | 9.76% | -5.39%
